Columns and labels:
Assay in all cases: log2 ratio of Biotin-Ahx-Ub-VS probe labelling (fragment/DMSO); higher = less target engagement (more negative = stronger competition), active = hit call of the paper (q ≤ 0.05, log2 ratio ≤ -1)
Details in all cases: compound concentration: 200 uM; treatment time: 3 h
USP9X = USP9X (UniProt Q93008)
Outline: (§1)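 HEK293T lysate (495 µg per sample, in Tris/CHAPS/IGEPAL buffer with protease inhibitors) was exposed in triplicate for 3 h to fragment at 200 µM or to vehicle, then to Biotin-Ahx-Ub-VS at 0.5 µM final for 1 h. Labelled DUBs were enriched on NeutrAvidin, digested with LysC and trypsin, and analysed by diaPASEF LC-MS/MS. Spectronaut label-free quantities were normalised to the global median, and values are average log2 ratios of fragment over vehicle from an unpaired t-test. Only proteins with ≥2 unique peptides were used.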

UniProt O00487 = target: UniProt O00487
Outline: as §1

UniProt O00507 = target: UniProt O00507
Outline: as §1

UniProt P51784 = target: UniProt P51784
Outline: as §1

UniProt Q5T2D3 = target: T1, UniProt Q5T2D3
T1 sequence (whole entry): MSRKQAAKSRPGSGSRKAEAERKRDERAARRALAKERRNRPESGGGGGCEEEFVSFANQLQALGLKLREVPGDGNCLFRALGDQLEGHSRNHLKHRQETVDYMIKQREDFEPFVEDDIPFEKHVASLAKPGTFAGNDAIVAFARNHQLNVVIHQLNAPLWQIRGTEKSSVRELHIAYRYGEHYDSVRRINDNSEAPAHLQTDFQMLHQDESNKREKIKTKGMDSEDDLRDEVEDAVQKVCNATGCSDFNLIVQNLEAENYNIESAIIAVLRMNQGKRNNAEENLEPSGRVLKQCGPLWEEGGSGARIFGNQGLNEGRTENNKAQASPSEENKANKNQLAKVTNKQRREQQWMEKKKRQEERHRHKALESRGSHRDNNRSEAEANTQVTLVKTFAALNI
Outline: as §1

UniProt Q8TE49 = target: T2, UniProt Q8TE49
T2 sequence (whole entry): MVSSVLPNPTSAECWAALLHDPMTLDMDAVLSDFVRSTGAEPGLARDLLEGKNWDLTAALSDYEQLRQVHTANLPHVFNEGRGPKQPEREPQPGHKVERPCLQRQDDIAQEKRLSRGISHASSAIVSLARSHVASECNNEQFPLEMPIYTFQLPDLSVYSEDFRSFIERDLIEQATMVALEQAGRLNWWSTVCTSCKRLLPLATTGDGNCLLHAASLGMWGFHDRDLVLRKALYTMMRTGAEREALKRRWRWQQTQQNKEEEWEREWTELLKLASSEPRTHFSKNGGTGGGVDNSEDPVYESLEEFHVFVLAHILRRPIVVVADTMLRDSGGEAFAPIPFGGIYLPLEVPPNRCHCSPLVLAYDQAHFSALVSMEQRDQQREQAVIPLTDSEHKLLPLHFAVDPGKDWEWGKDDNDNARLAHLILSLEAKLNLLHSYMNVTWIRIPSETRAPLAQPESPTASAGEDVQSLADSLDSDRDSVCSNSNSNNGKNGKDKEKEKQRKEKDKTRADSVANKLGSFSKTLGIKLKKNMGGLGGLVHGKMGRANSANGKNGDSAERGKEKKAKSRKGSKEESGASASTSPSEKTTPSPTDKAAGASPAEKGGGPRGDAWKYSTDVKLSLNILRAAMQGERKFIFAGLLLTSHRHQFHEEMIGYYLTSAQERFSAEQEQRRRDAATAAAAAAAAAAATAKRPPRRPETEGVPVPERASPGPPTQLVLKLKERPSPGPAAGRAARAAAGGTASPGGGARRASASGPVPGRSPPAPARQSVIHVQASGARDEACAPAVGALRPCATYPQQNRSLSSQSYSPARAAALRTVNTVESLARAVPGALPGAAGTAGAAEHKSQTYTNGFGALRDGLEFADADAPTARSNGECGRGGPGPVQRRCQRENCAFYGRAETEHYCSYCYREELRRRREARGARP
Outline: as §1

UniProt Q9P2H5 = target: T3, UniProt Q9P2H5
T3 sequence (whole entry): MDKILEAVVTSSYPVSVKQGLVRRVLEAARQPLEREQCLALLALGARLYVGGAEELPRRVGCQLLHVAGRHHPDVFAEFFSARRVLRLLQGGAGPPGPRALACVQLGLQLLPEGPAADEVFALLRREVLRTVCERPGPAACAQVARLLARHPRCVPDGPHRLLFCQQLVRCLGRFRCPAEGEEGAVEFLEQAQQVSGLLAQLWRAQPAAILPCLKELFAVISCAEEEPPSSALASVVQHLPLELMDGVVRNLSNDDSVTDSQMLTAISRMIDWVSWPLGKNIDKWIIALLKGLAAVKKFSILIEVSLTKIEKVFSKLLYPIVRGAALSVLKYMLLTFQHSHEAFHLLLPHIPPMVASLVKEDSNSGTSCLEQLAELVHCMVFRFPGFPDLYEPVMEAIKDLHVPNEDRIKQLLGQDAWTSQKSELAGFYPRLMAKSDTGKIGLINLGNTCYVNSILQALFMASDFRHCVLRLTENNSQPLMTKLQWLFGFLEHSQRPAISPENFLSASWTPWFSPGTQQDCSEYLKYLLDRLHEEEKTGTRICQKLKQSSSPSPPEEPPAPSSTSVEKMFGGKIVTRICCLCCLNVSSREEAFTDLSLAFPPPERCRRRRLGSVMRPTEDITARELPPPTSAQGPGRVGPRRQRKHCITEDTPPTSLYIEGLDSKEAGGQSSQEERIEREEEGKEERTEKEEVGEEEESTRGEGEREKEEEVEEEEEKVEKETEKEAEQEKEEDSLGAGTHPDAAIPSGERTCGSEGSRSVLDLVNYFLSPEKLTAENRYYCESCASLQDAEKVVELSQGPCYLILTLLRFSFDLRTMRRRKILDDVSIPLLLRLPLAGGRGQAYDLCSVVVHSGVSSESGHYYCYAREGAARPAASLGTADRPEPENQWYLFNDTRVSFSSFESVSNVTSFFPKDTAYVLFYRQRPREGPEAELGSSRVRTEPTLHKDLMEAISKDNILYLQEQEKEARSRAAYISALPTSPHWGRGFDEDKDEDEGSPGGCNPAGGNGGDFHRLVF
Outline: as §1

UniProt Q9UGI0 = target: T4, UniProt Q9UGI0
T4 sequence (whole entry): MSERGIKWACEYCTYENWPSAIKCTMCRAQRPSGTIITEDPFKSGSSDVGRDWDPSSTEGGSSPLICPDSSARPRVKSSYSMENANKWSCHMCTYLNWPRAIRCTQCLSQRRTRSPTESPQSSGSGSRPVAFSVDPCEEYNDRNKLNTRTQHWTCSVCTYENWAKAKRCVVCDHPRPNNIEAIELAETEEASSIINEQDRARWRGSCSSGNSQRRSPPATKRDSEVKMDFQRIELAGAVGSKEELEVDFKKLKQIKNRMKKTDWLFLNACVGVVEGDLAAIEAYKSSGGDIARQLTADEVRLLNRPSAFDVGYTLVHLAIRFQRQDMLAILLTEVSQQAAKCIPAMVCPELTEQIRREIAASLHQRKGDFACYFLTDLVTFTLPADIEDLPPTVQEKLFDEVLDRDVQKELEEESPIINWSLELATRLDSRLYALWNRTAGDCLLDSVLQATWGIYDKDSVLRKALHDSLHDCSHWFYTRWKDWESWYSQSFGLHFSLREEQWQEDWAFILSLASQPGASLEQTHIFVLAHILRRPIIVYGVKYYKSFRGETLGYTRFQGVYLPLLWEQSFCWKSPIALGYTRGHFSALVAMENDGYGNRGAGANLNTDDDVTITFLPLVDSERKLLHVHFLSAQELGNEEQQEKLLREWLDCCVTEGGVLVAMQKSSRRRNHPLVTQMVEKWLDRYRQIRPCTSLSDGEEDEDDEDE
Outline: as §1

YOD1 = target: T5, YOD1 (UniProt Q5VVQ6)
T5 sequence (whole entry): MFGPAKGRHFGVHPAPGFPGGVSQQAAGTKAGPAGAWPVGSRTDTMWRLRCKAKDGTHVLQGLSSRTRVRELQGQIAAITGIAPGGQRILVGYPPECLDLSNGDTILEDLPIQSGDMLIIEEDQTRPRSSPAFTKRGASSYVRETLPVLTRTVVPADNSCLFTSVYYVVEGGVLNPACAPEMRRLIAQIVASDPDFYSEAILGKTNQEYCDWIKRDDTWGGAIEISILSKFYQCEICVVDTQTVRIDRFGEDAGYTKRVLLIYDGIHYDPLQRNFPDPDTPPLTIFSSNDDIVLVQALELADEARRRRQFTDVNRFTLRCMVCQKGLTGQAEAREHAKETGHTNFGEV
Outline: as §1

Measured: log2 ratio of Biotin-Ahx-Ub-VS probe labelling

Chain of UniProt O00507 (O00507 whole entry): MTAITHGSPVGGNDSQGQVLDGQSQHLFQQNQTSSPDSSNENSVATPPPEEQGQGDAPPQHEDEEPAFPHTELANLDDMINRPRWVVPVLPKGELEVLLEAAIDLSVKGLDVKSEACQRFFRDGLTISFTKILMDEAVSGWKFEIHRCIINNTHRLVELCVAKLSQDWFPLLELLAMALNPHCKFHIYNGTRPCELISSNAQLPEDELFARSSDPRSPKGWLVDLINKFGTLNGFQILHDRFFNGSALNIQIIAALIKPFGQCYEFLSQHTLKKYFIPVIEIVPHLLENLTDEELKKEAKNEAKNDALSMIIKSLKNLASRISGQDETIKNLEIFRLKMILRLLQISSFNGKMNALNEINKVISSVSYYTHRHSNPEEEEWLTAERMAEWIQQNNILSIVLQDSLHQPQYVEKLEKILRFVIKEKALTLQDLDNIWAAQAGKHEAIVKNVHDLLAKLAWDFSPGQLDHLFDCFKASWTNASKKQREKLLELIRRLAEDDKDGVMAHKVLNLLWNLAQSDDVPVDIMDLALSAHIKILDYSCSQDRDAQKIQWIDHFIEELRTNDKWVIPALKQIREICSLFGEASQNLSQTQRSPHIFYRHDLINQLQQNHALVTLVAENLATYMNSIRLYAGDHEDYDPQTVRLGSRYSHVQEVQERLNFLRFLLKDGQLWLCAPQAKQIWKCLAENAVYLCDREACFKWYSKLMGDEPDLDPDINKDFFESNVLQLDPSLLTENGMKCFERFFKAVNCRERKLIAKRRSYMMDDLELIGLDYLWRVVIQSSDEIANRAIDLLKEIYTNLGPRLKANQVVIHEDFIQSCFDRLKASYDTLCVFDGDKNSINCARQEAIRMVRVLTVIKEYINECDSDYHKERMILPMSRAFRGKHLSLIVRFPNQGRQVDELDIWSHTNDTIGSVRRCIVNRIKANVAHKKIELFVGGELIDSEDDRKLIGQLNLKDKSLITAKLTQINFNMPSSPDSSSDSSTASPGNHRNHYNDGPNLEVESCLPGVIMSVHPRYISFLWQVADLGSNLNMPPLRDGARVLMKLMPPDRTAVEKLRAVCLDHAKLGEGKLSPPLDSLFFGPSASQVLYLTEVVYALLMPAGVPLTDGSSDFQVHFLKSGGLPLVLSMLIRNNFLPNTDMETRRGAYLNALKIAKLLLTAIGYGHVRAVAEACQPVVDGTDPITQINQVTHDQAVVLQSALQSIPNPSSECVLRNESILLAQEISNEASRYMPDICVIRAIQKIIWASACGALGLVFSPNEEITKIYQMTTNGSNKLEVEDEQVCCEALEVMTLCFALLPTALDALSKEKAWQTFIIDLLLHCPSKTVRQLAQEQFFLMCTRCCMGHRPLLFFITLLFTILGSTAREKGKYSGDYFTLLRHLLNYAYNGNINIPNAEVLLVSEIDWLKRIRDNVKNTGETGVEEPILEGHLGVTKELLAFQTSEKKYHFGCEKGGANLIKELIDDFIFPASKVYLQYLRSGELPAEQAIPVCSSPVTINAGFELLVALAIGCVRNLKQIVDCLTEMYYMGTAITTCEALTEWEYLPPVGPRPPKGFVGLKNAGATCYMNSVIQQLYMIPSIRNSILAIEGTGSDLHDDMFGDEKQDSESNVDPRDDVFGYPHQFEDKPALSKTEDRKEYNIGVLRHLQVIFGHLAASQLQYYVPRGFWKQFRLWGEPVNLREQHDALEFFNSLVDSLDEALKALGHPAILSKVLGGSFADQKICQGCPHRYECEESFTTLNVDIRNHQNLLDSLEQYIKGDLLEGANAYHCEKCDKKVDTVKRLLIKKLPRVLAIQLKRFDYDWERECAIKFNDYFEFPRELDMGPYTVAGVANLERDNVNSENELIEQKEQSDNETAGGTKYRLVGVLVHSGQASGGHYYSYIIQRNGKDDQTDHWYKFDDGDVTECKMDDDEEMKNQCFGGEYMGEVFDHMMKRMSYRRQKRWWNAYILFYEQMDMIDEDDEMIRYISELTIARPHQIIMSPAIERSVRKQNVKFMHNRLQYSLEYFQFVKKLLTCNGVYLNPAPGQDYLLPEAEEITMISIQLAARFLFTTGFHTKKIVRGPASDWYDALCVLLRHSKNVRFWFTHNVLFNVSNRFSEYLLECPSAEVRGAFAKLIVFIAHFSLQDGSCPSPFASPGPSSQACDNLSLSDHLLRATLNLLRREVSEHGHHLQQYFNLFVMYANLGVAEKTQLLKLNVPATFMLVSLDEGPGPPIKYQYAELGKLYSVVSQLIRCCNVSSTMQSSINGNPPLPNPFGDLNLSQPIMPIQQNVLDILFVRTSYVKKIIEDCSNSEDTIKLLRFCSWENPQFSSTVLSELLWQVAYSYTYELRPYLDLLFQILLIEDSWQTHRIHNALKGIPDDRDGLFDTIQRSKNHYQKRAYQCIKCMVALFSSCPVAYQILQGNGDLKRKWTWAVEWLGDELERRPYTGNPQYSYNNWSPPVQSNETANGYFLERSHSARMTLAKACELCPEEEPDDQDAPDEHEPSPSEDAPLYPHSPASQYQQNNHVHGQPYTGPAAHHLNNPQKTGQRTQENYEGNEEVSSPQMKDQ
Chain of UniProt P51784 (P51784 whole entry): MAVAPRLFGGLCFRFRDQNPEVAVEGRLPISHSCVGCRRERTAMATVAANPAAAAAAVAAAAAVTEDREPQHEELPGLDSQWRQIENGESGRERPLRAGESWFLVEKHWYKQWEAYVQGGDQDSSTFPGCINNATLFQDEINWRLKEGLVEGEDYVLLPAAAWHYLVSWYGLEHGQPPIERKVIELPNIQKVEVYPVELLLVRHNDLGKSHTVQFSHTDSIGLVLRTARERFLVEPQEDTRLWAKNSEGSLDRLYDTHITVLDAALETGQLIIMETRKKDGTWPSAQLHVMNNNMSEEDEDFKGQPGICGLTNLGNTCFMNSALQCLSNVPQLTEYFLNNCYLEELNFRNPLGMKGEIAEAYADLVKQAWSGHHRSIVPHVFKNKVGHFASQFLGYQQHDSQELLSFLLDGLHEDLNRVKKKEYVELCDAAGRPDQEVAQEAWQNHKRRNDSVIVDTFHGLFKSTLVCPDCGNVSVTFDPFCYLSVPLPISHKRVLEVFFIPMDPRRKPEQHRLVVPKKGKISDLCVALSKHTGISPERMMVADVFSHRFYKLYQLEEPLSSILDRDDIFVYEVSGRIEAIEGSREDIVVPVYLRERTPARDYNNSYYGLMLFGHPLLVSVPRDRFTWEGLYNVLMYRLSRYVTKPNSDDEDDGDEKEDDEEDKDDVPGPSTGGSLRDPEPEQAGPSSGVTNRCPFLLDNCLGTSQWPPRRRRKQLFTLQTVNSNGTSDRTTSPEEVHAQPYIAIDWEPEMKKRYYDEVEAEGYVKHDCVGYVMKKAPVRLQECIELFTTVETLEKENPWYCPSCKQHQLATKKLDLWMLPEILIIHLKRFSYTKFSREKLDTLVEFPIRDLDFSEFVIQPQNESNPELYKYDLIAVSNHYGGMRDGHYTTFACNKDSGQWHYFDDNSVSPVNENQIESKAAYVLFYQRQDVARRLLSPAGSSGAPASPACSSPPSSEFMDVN
Chain of UniProt O00487 (O00487 whole entry): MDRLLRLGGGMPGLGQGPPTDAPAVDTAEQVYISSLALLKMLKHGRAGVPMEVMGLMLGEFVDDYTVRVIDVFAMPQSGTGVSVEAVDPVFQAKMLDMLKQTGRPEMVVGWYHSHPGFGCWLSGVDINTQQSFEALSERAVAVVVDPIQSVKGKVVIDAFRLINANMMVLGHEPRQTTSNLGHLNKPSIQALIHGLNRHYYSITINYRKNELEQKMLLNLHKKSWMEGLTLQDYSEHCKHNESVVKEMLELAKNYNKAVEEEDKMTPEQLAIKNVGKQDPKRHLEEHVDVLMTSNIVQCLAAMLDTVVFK

O=C(CCl)Nc1ccc(F)cc1Cl
active: UniProt Q9UGI0 -1.18
inactive: USP9X -0.538 | UniProt O00487 -0.0503 | UniProt O00507 -0.442 | UniProt P51784 -0.238 | UniProt Q5T2D3 -0.425 | UniProt Q8TE49 -1.35 | UniProt Q9P2H5 -0.211 | YOD1 -0.759
